Screening data: PubChem BioAssay, National Center for Advancing Translational Sciences (NCATS)
This is a sample that favours compounds with a hit; in the whole collection about 9.9% have one here.
SW480 rerep – induces DNA re-replication in SW480 colon adenocarcinoma cells. SW480 DNA re-replication, Hoechst DNA content imaging, 48 h. Potency, µM (titrated, usually from 46.1 µM), for inactives: at the top dose re-replication activation, actives largely listed as activators. 340,000 compounds, 1.8% hits. AID 624297; also: potency is read from the fitted curve at half-maximal effect; % of control where 0% means no effect; nearly all actives have a fitted effect of over 55% in size
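First, 250 cells per well were seeded. Next, compound or vehicle (23 nL) was pinned in, plates sat 48 hr at 37 C. Finally Hoechst was added for 40 min before fluorescence scanning.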
IL-1B inflam inh – inhibitors of inflammasome signaling (IL-1 beta secretion); 360,000 compounds, 4.7% hits; THP-1 LPS/ATP IL-1B secretion, AlphaLISA, 16 h; hits give low values; activity change, % at 57.5 µM; in the data active = activity change below about -50%; inconclusive = mostly about -30% to -49%; also: % is scaled to controls: 0 for no effect and ±100 for the full control effect
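Secreted IL-1B measured by AlphaLISA bead assay after 16 h compound exposure of THP-1 cells; compounds (final up to 57.5 uM) added 1 h before LPS (250 ng/mL) and ATP (1.25 mM) stimulation; lower signal means less secretion.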
KB-3-1 cytotox – kills parental KB-3-1 adenocarcinoma cells. KB-3-1 viability, CellTiter-Glo ATP luminescence, 72 h. 400,000 compounds, 1.4% hits. Potency, µM (top dose mostly 46.1 µM), hits mostly cytotoxic; also: potency is read from the fitted curve at half-maximal effect; % is scaled to controls: 0 for no effect and ±100 for the full control effect; nearly all actives have a fitted effect of over 60% in size
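72 h, 37 °C compound treatment of KB-3-1 parental cells; CellTiter-Glo added, 10 min, luminescence read. Data corrected against DMSO-only plates and normalized before curve fitting.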
MCF10A rereplic – DNA re-replication induction in MCF 10a cells; AID 624296; MCF 10A DNA re-replication, Hoechst nuclear intensity, 48 h; Potency, µM (doses to about 46.1 µM), inactives show at the top dose activity, positive = re-replication, hits mostly activators; 350,000 compounds, 2.9% hits; also: potency is read from the fitted curve at half-maximal effect; % of control where 0% means no effect; nearly all actives have a fitted effect of over 50% in size
KB-V1 MDR tox – kills drug-selected multidrug resistant KB-V1 cells. KB-V1 MDR cells viability, CellTiter-Glo, 72 h. Potency, µM (series often up to 46.1 µM), actives largely listed as cytotoxic. 400,000 compounds, 3.4% hits. AID 1347076; also: potency is read from the fitted curve at half-maximal effect; % is scaled to controls: 0 for no effect and ±100 for the full control effect; nearly all actives have a fitted effect of over 60% in size
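KB-V1 MDR subline cells in DMEM (phenol-red free, 10% FBS) exposed to compounds in qHTS concentration series for 72 h at 37 degrees C. Viability read by CellTiter-Glo luminescence; concentration-effect curves fitted after normalization and correction.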
Active calls of the source: *; i = inactive; ? = inconclusive; / = not tested or not shown; ! = a repeat was not active; [ ] = another dose, or the depositor's remark. Unless noted, calls follow the shape of the dose curve; as a rule, active = well fitted curve in the direction sought with a large enough effect; inconclusive = small, poorly fitted or top-dose-only effect, or another doubt; inactive = no such curve, though single readings can be large; an effect the other way counts as inactive or inconclusive.

SMILES	SW480 rerep	IL-1B inflam inh	KB-3-1 cytotox	MCF10A rereplic	KB-V1 MDR tox
COc1ccc(NC(=S)Nc2nc(CC(=O)Nc3ccccc3OC)cs2)cc1	?	?	?	21µM*	8.2µM*
COc1ccc(Oc2nc(-c3ccncc3)nc3ccccc23)cc1	0%[9.22 µM]	-6	i	4%	i
O=[N+]([O-])c1nn(-c2ccc3c(c2)OCCO3)n(O)c1=NC1CCCCCC1	3%	-9	i	1%	16µM*
CC(=O)OCC(=O)[C@@]12OC3(CCCC3)O[C@@H]1C[C@H]1[C@@H]3CCC4=CC(=O)C=C[C@]4(C)[C@@]3(F)[C@@H](O)C[C@@]12C	0.26µM*!	0	i	?	i
c1ccc(Nc2ccnc(Nc3ccccc3)n2)cc1	?	/	?	?	18µM*
COc1ccc(C(=O)CSc2nc(C)cc(C)c2C(=O)Nc2ccccc2C)cc1	/	/	i	/	i
Cc1ccc(S(=O)(=O)NNC(=O)c2c(O)c3ccccc3[nH]c2=O)cc1	?	7	i	5.8µM*	2.6µM*
CC(C)(C)c1ccc(OCCC(=O)Nc2cccc(S(=O)(=O)N3CCCCC3)c2)cc1	16%	?	?	7%	21µM*
Oc1ccc(N2CCN(c3nc(-c4cccs4)nc4ccccc34)CC2)cc1	?	?	i	?	i
Cc1ccc2c(c1)C(=O)C(=O)N2CC(=O)Nc1ccccc1NC(=O)c1ccccn1	18µM*	39	?	13µM*	i
Cc1nn(C)c(C)c1CN(C(=O)C1CCC(=O)N(C2CCCCCC2)C1)C(C)C (stereo unspecified)	-1%	19	i	1%	?
COc1ccc2oc(=O)cc(-c3cc4cccc(OC)c4o3)c2c1	1%	26	i	-3%	i
COc1cc(C2C(C#N)=C(N)Oc3cc(N)ccc32)cc(OC)c1OC (stereo unspecified)	1.2µM*	14	?	1.2µM*	?
COc1ccccc1NC(=O)C1=C(C)Nc2nnnn2C1c1cc(Br)c(O)c(OC)c1 (stereo unspecified)	/	/	i	/	i
O=C(CN1CCN(S(=O)(=O)c2ccc(F)c(Cl)c2)CC1)N1CCc2ccccc2C1	-1%	-5	i	13%	9.2µM*
CCNC(=S)N(Cc1cc2cccc(C)c2[nH]c1=O)C1CCCC1	-146%	10	?	1%	18µM*
Cc1ccccc1N1CCN(C(=O)C2CCCCC2)CC1	0%	-12	i	8%	i
COc1ccc(C(=O)Nc2ncc3c(n2)CC(C)CC3=O)cc1 (stereo unspecified)	-13%	-13	i	-5%	i
OC(CNCCNc1ncccc1C(F)(F)F)COc1ccc(F)cc1 (stereo unspecified)	-9%	-82*	i	-2%	i
COc1ccc(C2=Nn3c(nnc3-c3ccccc3)SC2)cc1OC	7%	1	i	?	?
O=C(Nc1cccn(Cc2c(Cl)cccc2Cl)c1=O)c1ccc(Cl)cc1Cl	24%	-59*	21µM*	15%	16µM*
COc1ccc(Nc2cc(Nc3cc(OC)c(OC)c(OC)c3)ncn2)cc1	3%	-80*	i	?	?
CN(C)c1ccc(/C=C2\CCCCC2=O)cc1	4%	-20	i	2%	?
O=C(COC(=O)c1ccc(F)c([N+](=O)[O-])c1)NC(=O)NCc1ccccc1	?	-99*	i	21µM*	?
COc1ccc(C2=NN(C(=O)/C=C/c3ccccc3)C(c3ccccc3)C2)c(OC(C)=O)c1 (stereo unspecified)	3%	-7	?	?	2.9µM*
Cc1ccc(C(C)(C)C)c(OCCCn2ccnc2)c1	17%	-26	?	?	i
O=C(/C(=C/c1ccc(Cl)cc1)c1nc2ccccc2[nH]1)c1ccccc1	5.2µM*	-101*	5.2µM*	6.5µM*	?
COC(CNC(=O)CCc1c(C)nc2c(c(C)nn2-c2ccc(C)cc2)c1C)OC	7%	-18	i	-7%	i
Cc1ccc(NC(=O)COC(=O)c2ccc(Cl)nc2)cc1S(=O)(=O)N1CCCCC1	-22%	-15	i	15%	?
